Screen size: about 52,000 compounds; about 4,300 (8.3%) were called active. What follows is part of a selection rich in actives, with near analogues and random picks from the rest. A number with no mark means an inactive call. No stated cut-off is given here; in the data, active means survival mostly below about 52% (no sharp cut-off); inactive means mostly above about 56%.
Each compound was assayed on DeltatarO mutant (assay: growth inhibition of S. aureus wild type versus tarO mutant, primary screen, teichoic acid synthesis inhibitors, RN4220, OD600 (AID 463173)). Conditions: OD600, 18 h, stronger effect = lower value, screened at 18.75 µg/mL (by protocol).
COC(=O)c1c(NC(=O)Cc2coc3ccc(C)cc23)sc2c1CCC2 gave a survival of 59%.
In the case of COc1ccc(NC(=O)CCS(=O)(=O)c2nc(-c3ccc4c(c3)OCO4)cc(C(F)(F)F)n2)cc1, the survival is reported as 103%.
With COC(=O)c1c(Oc2ccc(Br)cc2)nnc(-c2ccccc2)c1-c1ccccc1 the survival was 85%.
For Cc1cc2c(cc1S(=O)(=O)NCc1ccccc1Cl)OCCN2C, the survival was 106%.
For CCC(C(=O)NCc1ccccc1)n1nc(C)c2sc3ccccc3c2c1=O (stereo not given), the survival was 70%.
For Cc1nc2nc(SCC(=O)NC3CCC(C)CC3)nn2c(C)c1Cc1ccccc1 (stereo not given), the survival was 92%.
COc1cccc(CNS(=O)(=O)c2cc3[nH]c(=O)c(=O)[nH]c3cc2C)c1 was tested, and the survival was 67%.
COc1ccc(C(=O)NCC(c2cccnc2)N2CCc3ccccc32)cc1OC (stereo not given) showed a survival of 57%.
CCOC(=O)c1ccc(NC(=O)Cn2nc(C)c3nn(-c4ccc(Cl)cc4)c(C)c3c2=O)cc1 gave a survival of 102%.
With O=C(COc1ccc(Cl)cc1)Nc1ccc(O)c(-c2nc3ccccc3s2)c1 the survival was 94%.
O=C(NCCc1csc(-c2ccc(F)cc2)n1)c1cccs1 gave a survival of 72%.
With Cc1c(C(=O)Nc2ccccc2F)sc2ncnc(N(C)C3CCCCC3)c12 the survival was 37% (active).
In the case of CC1=C(c2ccc(C)cc2)S(=O)(=O)N(Cc2ccc(C(=O)NCc3ccccc3F)cc2)C1=O, the survival is reported as 80%.
COc1ccc(C)c2sc(N3CCN(C(=O)c4ccco4)CC3)nc12 was tested, and the survival was 17% (active).
Compound CCN(c1ccccc1)S(=O)(=O)c1nnc(NC(=O)C(C)(C)C)s1 has a survival of 49%.
Cc1cc2c(cc1NC(=O)c1ccc(C(C)(C)C)cc1)n(C)c(=O)c(=O)n2C showed a survival of 84%.
Cc1cccc(C)c1OCCn1c(CCNC(=O)C2CCCCC2)nc2ccccc21 showed a survival of 57%.
Compound Cc1ccc(CNC(=O)c2cc3sccc3n2Cc2ccc(F)cc2)cc1 has a survival of 83%.
Compound O=S(=O)(NCC(c1ccco1)S(=O)(=O)c1cccs1)c1ccc(Cl)cc1 (stereo not given) has a survival of 92%.
In the case of O=C(Nc1c(-c2ccccc2)nc2ccccn12)c1ccccc1F, the survival is reported as 48%.
COc1ccc(C)c2sc(NC(=O)c3ccc(S(=O)(=O)N4CCCC4)cc3)nc12 showed a survival of 101%.
Cc1ccccc1OCC(=O)Nc1ccc2[nH]c(=O)sc2c1 showed a survival of 133%.
O=S(=O)(c1ccccc1)c1nc(-c2ccc(F)cc2)oc1N1CCOCC1 showed a survival of 90%.
With Cc1nc(N2CCCC2)c2c(C(=O)Nc3cccc(Cl)c3)c(C)oc2n1 the survival was 20% (active).
With Cc1ccc(C)c(NC(=O)c2ccc3c(c2)CCN3S(=O)(=O)c2ccccc2)c1 the survival was 40% (active).
CCOc1cccc(NC(=O)CSc2ncc(-c3ccccc3)[nH]2)c1 showed a survival of 49%.
Cc1oc(-c2cccc(Cl)c2)nc1CN1CCC(C(=O)NCCc2ccc(Cl)cc2)CC1 gave a survival of 87%.
In the case of CCOC(=O)C1CCN(C(c2cccc(F)c2)c2c(O)cc(C)n(CCOC)c2=O)CC1 (stereo not given), the survival is reported as 135%.
In the case of Cn1c(NCCN)nc2c1c(=O)n(Cc1ccccc1)c(=O)n2C, the survival is reported as 50%.
Work on O=C(Nc1cc(-c2nc3ccccc3s2)ccc1Cl)c1cc2ccccc2o1 yielded a survival of 105%.
Work on N#Cc1ccc(S(=O)(=O)N2CCNCC2)cc1 yielded a survival of 98%.
Cc1ccc(C)c(NC(=O)c2ccc3c(c2)CCN3S(C)(=O)=O)c1 showed a survival of 105%.
For CCN(CC)C(=O)COc1ccc2ccc(=O)oc2c1, the survival was 84%.
Cc1cc(N2CCCCC2)nc2ccc(NC(=O)c3ccc(F)cc3)cc12 gave a survival of 51%.
O=C(Nc1c(C(=O)Nc2ccccc2F)oc2ccccc12)c1cc2ccccc2o1 was tested, and the survival was 37% (active).
COc1ccc(Cn2ccc3nc(C)c(C(=O)Nc4ccc(OC)cc4OC)cc3c2=O)cc1 was tested, and the survival was 8% (active).
In the case of CCc1nc2ccc(C(=O)NCCc3ccc(SC)cc3)cc2nc1CC, the survival is reported as 76%.
In the case of CCC(Oc1ccccc1F)C(=O)N1CCC(c2nc3ccccc3s2)CC1 (stereo not given), the survival is reported as 2% (active).
With Cc1nn(C)c(C)c1CCNC(=O)Nc1ccccc1C(F)(F)F the survival was 6% (active).
Cc1ccc(N2CC(C(=O)NCc3nnnn3-c3ccc(C)c(C)c3)CC2=O)cc1 (stereo not given) gave a survival of 69%.
Work on CCCn1c(=O)n(-c2cc(Cl)c(OC)cc2OC)c(=O)c2c3c(sc21)CN(C(C)=O)CC3 yielded a survival of 62%.
For CCS(=O)(=O)N1CCc2cc(C(=O)NCc3ccccc3OC)ccc21, the survival was 40% (active).
COc1cc(C(Nc2ccc(S(=O)(=O)NCC3CCCO3)cc2)C(=O)NC(C)(C)C)cc(OC)c1OC (stereo not given) was tested, and the survival was 109%.
CSc1cccc(NS(=O)(=O)c2ccc3[nH]cc(C(=O)N4CCCC4)c(=O)c3c2)c1 showed a survival of 91%.
COC(=O)c1ccc(Cn2nc(-c3ccc(C)c(C)c3)ccc2=O)cc1 was tested, and the survival was 67%.
CC(=O)N1C(=O)/C(=C2\SC(=S)N(C(C)C(=O)O)C2=O)c2ccccc21 (stereo not given) gave a survival of 112%.
O=C(Cn1c(SCCOc2ccccc2)nc2ccccc21)N1CCOCC1 was tested, and the survival was 47%.
Cc1ccc(NC(=O)c2cc(S(=O)(=O)NCCC3=CCCCC3)ccc2F)cc1C was tested, and the survival was 20% (active).
In the case of Cc1oc(-c2cccc(Cl)c2)nc1CSCC(=O)O, the survival is reported as 75%.
Compound O=C(NCCc1cccs1)c1ccc(Cn2c(SCc3ccccc3)nc3cccnc32)cc1 has a survival of 99%.
Work on CCN(C(=O)c1cccn(Cc2cccc(Cl)c2)c1=O)c1ccccc1 yielded a survival of 80%.
For COc1ccc(-c2nc3c(c(SCC(=O)N4CCCCC4)n2)Cc2cc(C)ccc2O3)cc1, the survival was 84%.
Work on CCOC(=O)CC(NC(=O)CCc1c(C)nc2ncnn2c1C)c1ccc(OC(C)C)cc1 (stereo not given) yielded a survival of 114%.
With CC1=C(C(=O)Nc2ccccc2)C(c2cccnc2)n2nc(SCc3ccccc3Cl)nc2N1 (stereo not given) the survival was 179%.
Work on COc1ccc(Cl)cc1NC(=O)CCS(=O)(=O)c1nc(-c2cccs2)cc(C(F)(F)F)n1 yielded a survival of 63%.
